Reference: PubChem BioAssay (EPA / NIEHS)
Inconclusive results are not listed. Active and inactive are the calls of the source. Rule for the calls: active = hit-call score of the fitted dose curve at least 0.9, where 1 is the maximum; inconclusive = response in the unintended direction; inactive = score below 0.9.

molecular target: human Retinoic Acid Receptor gamma (RARg), RARG (gene 5916) (UniProt P13631); experiment: ATG_RARg_TRANS: Attagene TRANS-FACTORIAL HepG2 Assay for human Retinoic Acid Receptor gamma (RARg) (AID 2283009)
Outline: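 HepG2 cells transiently transfected with multiplexed reporter units expressing chimeric RARg-GAL4 and GAL4-UAS-driven reporters; 24 h compound exposure. Reporter mRNA quantified by RT-PCR with fluorescent labelling and capillary electrophoresis; gain-of-signal fitted relative to DMSO baseline.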

human Retinoic Acid Receptor gamma (RARg), RARG (gene 5916), sequence (P13631 whole entry, looked up, the tested form may be a part): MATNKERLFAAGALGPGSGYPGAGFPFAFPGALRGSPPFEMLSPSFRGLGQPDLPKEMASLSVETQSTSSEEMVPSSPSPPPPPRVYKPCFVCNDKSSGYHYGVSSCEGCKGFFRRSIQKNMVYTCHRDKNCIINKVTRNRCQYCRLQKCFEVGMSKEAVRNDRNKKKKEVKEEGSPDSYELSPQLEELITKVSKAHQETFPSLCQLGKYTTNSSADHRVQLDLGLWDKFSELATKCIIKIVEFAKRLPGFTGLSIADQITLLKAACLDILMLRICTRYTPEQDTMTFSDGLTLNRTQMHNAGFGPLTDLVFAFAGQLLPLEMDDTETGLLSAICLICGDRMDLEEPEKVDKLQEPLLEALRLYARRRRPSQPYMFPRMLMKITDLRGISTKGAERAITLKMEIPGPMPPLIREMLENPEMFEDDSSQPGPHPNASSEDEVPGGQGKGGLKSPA

With `N[C@@H](Cc1c[nH]c2ccccc12)C(=O)O` as the compound, how does the outcome read?
Its outcome is “inactive”.

`NC=O` was tested. Which outcome did it give?
Its outcome is “inactive”.

`Oc1ccc(O)cc1` was tested. Which outcome did it give?
Its outcome is “inactive”.

For `CCN(CC)CCOc1ccc(C(=C(Cl)c2ccccc2)c2ccccc2)cc1`, which outcome is on record?
The outcome was “inactive”.

molecular target: human RAR-related Orphan Receptor beta (RORb), RORB (gene 6096) (UniProt Q92753); experiment: ATG_RORb_TRANS: Attagene TRANS-FACTORIAL HepG2 Assay for human RAR-related Orphan Receptor beta (RORb) (AID 2283010)
Outline: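 HepG2 cells were transiently transfected with multiplexed GAL4-UAS reporter units expressing chimeric nuclear receptor–GAL4 proteins, then dosed for 24 h. Reporter mRNA was quantified by RT-PCR with fluorescent labelling and capillary electrophoresis; gain of signal was fitted relative to DMSO.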

human RAR-related Orphan Receptor beta (RORb), RORB (gene 6096), sequence (Q92753 whole entry, looked up, the tested form may be a part): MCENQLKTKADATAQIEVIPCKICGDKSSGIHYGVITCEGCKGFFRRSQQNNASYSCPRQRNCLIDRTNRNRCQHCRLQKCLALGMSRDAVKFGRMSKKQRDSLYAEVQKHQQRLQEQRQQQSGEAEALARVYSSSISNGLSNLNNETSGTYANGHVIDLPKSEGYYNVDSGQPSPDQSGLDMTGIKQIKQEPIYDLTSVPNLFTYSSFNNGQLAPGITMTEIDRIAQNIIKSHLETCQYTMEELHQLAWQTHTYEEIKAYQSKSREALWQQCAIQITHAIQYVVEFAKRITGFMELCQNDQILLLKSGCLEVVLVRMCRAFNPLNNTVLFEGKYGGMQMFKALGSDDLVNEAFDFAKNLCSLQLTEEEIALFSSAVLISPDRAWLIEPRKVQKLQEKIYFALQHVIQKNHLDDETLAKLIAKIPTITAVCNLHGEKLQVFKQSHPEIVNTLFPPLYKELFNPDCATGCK

How did the outcome turn out when `CCCCC(CC)COP(=O)(OCC(CC)CCCC)OCC(CC)CCCC` (stereo not drawn) was run?
The outcome was “inactive”.

`O=C(O)c1cccnc1` was tested. Which outcome did it give?
Its outcome is “inactive”.

`CCCCCCCCCCCCCCCCO` was tested. Which outcome did it give?
The outcome was “inactive”.

How did the outcome turn out when `COC(=O)CCCC(=O)OC` was run?
Its outcome is “inactive”.

Which outcome does the source give for `N[C@@H](Cc1c[nH]c2ccccc12)C(=O)O` here?
The outcome was “inactive”.

`Cc1occc(=O)c1O` was tested. Which outcome did it give?
Its outcome is “inactive”.

How did the outcome turn out when `CCCCCCC(C=O)=Cc1ccccc1` was run?
Its outcome is “inactive”.

With `NC=O` as the compound, how does the outcome read?
Its outcome is “inactive”.

How did the outcome turn out when `Oc1ccc(O)cc1` was run?
The outcome was “inactive”.
